Only some compounds are listed: those with a hit (about 11% of all), similar ones and a draw of the others.
Coupling enz – coupling enzyme interference in Giardia aldolase counter-screen; activity change, negative = inhibition, % at 58.2 µM, hits read low; 290,000 compounds, 0.67% hits; AID 2472; coupling enzyme system counterscreen, AmpLite Red fluorescence; in the data active = activity change below about -30%
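Coupling enzymes only (glyceraldehyde-3-phosphate) + compound, at 57.5 uM final, 10 min RT; add substrate/coupling/AmpLite Red mix, 20 min RT; fluorescence ex 525/em 598 nm. Actives flag coupling-system interference.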
Sfp inh – blocks B. subtilis Sfp PPTase activity. Q9F4F7. Biochemical Sfp PPTase activity, qHTS. Potency, µM, hits mostly inhibitors. 310,000 compounds, 3.5% hits. AID 1490;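 note: the enzyme is Sfp with the accession as filed and its product quenches rhodamine fluorescence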
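After 15 min at room temperature with compound, 15 nM Sfp received 5 uM rhodamine-CoA plus 12.5 uM BHQ-2-ybbR (50 mM Hepes pH 7.6, 10 mM MgCl2). Rate came from the fluorescence difference over 30 min, ex 525/em 598 nm.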
G9a inh – blocks human histone lysine methyltransferase G9a; Q96KQ7; G9a H3K9 monomethylation, AlphaScreen, 2 h; Potency, µM (titrated, usually from 102 µM), actives largely listed as inhibitors; 350,000 compounds, 8.8% hits; AID 504332; note: nearly all actives have a fitted effect of over 75% in size
Target sequence (Q96KQ7 913-1193 limits assumed): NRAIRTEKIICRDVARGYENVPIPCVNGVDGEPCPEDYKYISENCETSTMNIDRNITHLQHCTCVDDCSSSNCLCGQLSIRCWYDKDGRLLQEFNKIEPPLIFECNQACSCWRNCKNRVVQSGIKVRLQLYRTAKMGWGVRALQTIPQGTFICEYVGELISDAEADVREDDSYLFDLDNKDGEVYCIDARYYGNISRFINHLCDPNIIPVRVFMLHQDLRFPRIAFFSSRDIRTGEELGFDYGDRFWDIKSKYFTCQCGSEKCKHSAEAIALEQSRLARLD
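Readings reflect AlphaScreen signal from monomethyl-H3K9 antibody detection. HMT at 20 nM; substrate b-H3K9 500 nM; cofactor SAM 20 uM; 2 h RT reaction; compounds tested as titrations in qHTS with 15 min preincubation.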
Tau fibril FP – inhibitors of human tau fibril formation; P10636; K18 P301L tau heparin fibrillization, Alexa594 FP, 6 h; AID 1468; 280,000 compounds, 0.39% hits; Potency, µM (highest dose often 57.7 µM), actives largely listed as inhibitors; note: nearly all actives have a fitted effect of over 55% in size
Target sequence (P10636 561-689 P618L limits assumed): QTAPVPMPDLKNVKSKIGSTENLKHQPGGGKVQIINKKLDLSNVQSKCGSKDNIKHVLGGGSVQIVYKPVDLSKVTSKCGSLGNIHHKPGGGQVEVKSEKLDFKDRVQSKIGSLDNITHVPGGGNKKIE
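Recombinant K18 P301L […], labeled with Alexa 594 at 0.24 uM over 15 uM unlabeled; heparin inducer 20 uM final; 37 C, 6 hr; FP endpoint.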
Tau fibril ThT – blocks human tau fibril formation measured by thioflavin T | P10636 | recombinant tau K18 P301L, heparin-induced fibrillization, ThT fluorescence | Potency, µM (doses to about 57.4 µM), most hits filed as inhibitors | 270,000 compounds, 2.1% hits | AID 1460; note: nearly all actives have a fitted effect of over 55% in size
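Recombinant human tau K18 fragment […] carrying P301L, 15 uM unlabeled plus 0.24 uM Alexa 594-labeled, was fibrillized with 20 uM heparin in 100 mM sodium acetate pH 7 for 6 hr at 37 C; 30 uM ThT fluorescence read after 1 hr.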
Tau fluor cs – counter-screen for tau fibril formation inhibitors; tau K18 P301L Alexa594 fluorescence, heparin fibrillization; Potency, µM (titrated, usually from 57.7 µM); 280,000 compounds, 0.93% hits; note: nearly all actives have a fitted effect of over 55% in size
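Human tau K18 P301L (15 uM unlabeled, 0.24 uM Alexa 594-labeled) in 100 mM sodium acetate pH 7 with 20 uM heparin, 6 hr at 37 C. ThT 30 uM added, 1 hr ambient; Alexa 594 FP and total fluorescence read at 555/632 nm.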
A number is an active result; – = inactive; ? = inconclusive; · = no result given; ! = not active in a repeat; [ ] = dose if it differs, or a comment. Unless noted, calls come from the whole dose curve; as a rule, active = well fitted curve in the direction sought with a large enough effect; inconclusive = small, poorly fitted or top-dose-only effect, or another doubt; inactive = no such curve, though single readings can be large; an effect the other way counts as inactive or inconclusive.

SMILES | Coupling enz | Sfp inh | G9a inh | Tau fibril FP | Tau fibril ThT | Tau fluor cs
COc1ccc2c(c1)CCC1=C2NC(=S)NC1c1ccc(N(C)C)cc1 (centres undefined) | – | – | · | – | – | ?
O=C(COC(=O)/C=C/c1ccco1)NCc1ccc2c(c1)OCO2 | – | – | 56.2µM | – | – | –
CC(=O)Nc1ccc2nc(-c3ccncc3)[nH]c2c1 | – | – | – | – | – | –
Cc1ccccc1OCC(=O)Nc1ccc2nc(SCC(=O)N(C)c3ccccc3)sc2c1 | · | · | – | – | – | –
COc1ccc(C2=NN(S(C)(=O)=O)C(c3cn(-c4ccccc4)nc3-c3cccs3)C2)cc1 (centres undefined) | · | · | – | 20µM | – | ?
O=C(N/N=C\c1cccc([N+](=O)[O-])c1O)C1COc2ccccc2O1 (centres undefined) | – | – | – | – | 7.9µM | –
COc1ccc(OCc2nc3c4cc(OC)c(OC)cc4nc(=S)n3[nH]2)cc1 | – | – | 1µM | – | ? | –
COC(=O)C1=C(C)NC(C)=C([N+](=O)[O-])[C@@H]1c1ccccc1C(F)(F)F | – | – | – | – | ? | –
CCN(CC)Cc1oc(-c2ccccc2)cc1C(=O)O | – | – | · | – | – | –
Cc1ccc(-n2c(-c3ccccc3)n[nH]c2=S)c(C)c1 | – | – | 1.8µM | · | · | ·
CC(C)(C)c1ccc(CN2N=Nc3ccccc3S2(=O)=O)cc1 | -49 | 2.8µM | –[0.0925 µM] | – | ? | –
CN=c1scc(C)n1/N=C/c1cc(Br)c(O)c(Br)c1 | – | – | 11µM | – | ? | –
CCOc1ccc(C(=O)N2CCC3(CC2)NCCc2[nH]cnc23)cc1 | · | – | – | · | · | ·
Cc1ccc(S(=O)(=O)N2C(=O)CCC2C(N)=O)cc1 (centres undefined) | – | – | – | · | · | ·
CC1CC(C)CN(C(=O)C(C)N(C)CC(=O)Nc2ccc(F)cc2)C1 (centres undefined) | · | · | –[12.7 µM] | · | · | ·
S=C(NCc1ccncc1)Nc1ccc(Cl)cc1Cl | – | – | – | – | – | –
Nc1nonc1OCCN1CCN(c2ccc([N+](=O)[O-])c3cccnc23)CC1 | – | – | – | – | 18µM | ?
CC(C)(C)c1nnc(NC(=O)CCS(=O)(=O)c2ccccc2)s1 | – | – | 28µM | · | · | ·
Cc1c(C#N)c(O)n(CCO)c(=O)c1N=Nc1ccc(S(N)(=O)=O)cc1 | – | – | – | – | 12.6µM | –
Cn1c(-c2ccccc2)c(C(=O)CC#N)c2ccccc21 | – | – | – | – | – | –
CC(C)(C)C(O)C(Cc1ccccc1Cl)n1cncn1 (centres undefined) | – | – | – | · | · | ·
Cn1c(N)c(C(=O)COC(=O)c2cc(-c3ccco3)nc3ccccc23)c(=O)n(C)c1=O | – | 12.6µM | 7.94µM | – | ? | ?
NC(=O)c1c(NC(=O)Cn2cc([N+](=O)[O-])cn2)sc2c1CCCC2 | – | – | ? | – | – | –
CCCCN(CC)CCCNC(=O)c1sc2nc3n(c(=O)c2c1C)CCCCC3 | · | · | 8.9µM | ? | ? | –
CCOC(=O)C1=C(O)/C(=C\c2ccc(CNC(=O)C(=O)Nc3ccccc3)o2)N=C1C | – | 32µM | ? | – | – | –
SMILES | Coupling enz | Sfp inh | G9a inh | Tau fibril FP | Tau fibril ThT | Tau fluor cs
Cc1cccc(-c2nc(CN3CCCC(C(=O)N4CCN(c5cc(Cl)ccc5C)CC4)C3)c(C)o2)c1 (centres undefined) | · | · | 14µM | – | ? | –
N#Cc1ccc(C(=O)CN2CCN(c3ccccc3)CC2)cc1 | – | – | 28µM | · | · | ·
CN(C1=C(N2CCOCC2)C(=O)c2ccccc2C1=O)c1ccccc1 | -40 | – | 10µM | – | ? | ?
CCOC(=O)c1sc2nc3c(cc2c1N)COC(C)(CC)C3 (centres undefined) | – | – | –[12.7 µM] | – | ? | ?
Clc1ccc2oc(SCc3cccnc3)nc2c1 | – | – | – | · | · | ·
O=C(Nc1ccc(N2CCCC2)cc1)C(c1ccccc1)c1ccccc1 | – | 50.1µM | 31.6µM | – | ? | ?
CCN(C(=O)Cn1c(C(=O)OC)cc2sccc21)c1cccc(C)c1 | · | · | – | – | – | –
CCOc1ccc(N2C(=O)C3ON(c4ccccc4)C(c4ccco4)C3C2=O)cc1 (centres undefined) | – | – | 35µM | – | – | –
Cc1nc(-c2ccccc2)sc1CCNC(=O)c1ccco1 | · | · | – | – | ? | –
O=C(NNC(=S)NC(=O)c1cccnc1)c1ccccc1 | – | – | 28.2µM | – | – | –
C=CCN1C(=O)/C(=C/c2ccc(OC(C)=O)c(OCC)c2[N+](=O)[O-])SC1=S | – | 16µM | 6.3µM | – | – | –
Cc1[nH]n(-c2ccccc2)c(=O)c1/C=C1/C=c2ccccc2=N1 | – | – | ? | – | 2.24µM | –
CCC(CC)c1nnc(NC(=O)CCc2ccccc2)s1 | – | – | – | · | · | ·
Cc1ccc2[nH]c(=O)c(C(c3nnnn3CCc3ccccc3)N3CCOCC3)cc2c1 (centres undefined) | – | – | 7.9µM | – | – | –
CCC(C)(C)NC(=O)Cn1c(=O)ccc2cc(S(=O)(=O)N3CCC(C)CC3)ccc21 | · | · | – | – | – | –
Cc1cc(C(=O)CCl)c(C)n1CCc1ccccc1 | – | 20µM | 50µM | – | ? | –
COc1cc(/C=C2/C(=O)c3cccc([N+](=O)[O-])c3C2=O)c(Br)cc1O | – | 20µM | 10µM | ? | 13µM | ?
Cc1ccc(/C=C2/SC(=O)NC2=S)o1 | – | 22.4µM | 17.8µM | 10µM | 4.47µM | ?
CN(C)c1ccc(C(=S)N2CCOCC2)cc1 | – | – | – | – | – | –
Cc1ccc2c(c1)C(CCN)C(=O)N2Cc1ccccc1 (centres undefined) | – | – | ? | – | – | –
COc1ccc(CNC(=O)C(c2ccco2)N(C(=O)c2snc(C(N)=O)c2N)c2cccc(OC)c2)cc1 (centres undefined) | – | – | – | · | · | ·
COc1ccc2c(c1)Cc1sc(NC(=O)c3ccco3)nc1-2 | · | – | 56.2µM | – | ? | ?
Cc1ccc(NC2=C(Cl)C(=O)OC2OC(=O)c2ccccc2)c(C)c1 (centres undefined) | – | 50.1µM | ? | – | ? | ?
CC1(C)CC(=O)c2cc(C(=O)NC3CCSC3=O)c(=O)n(-c3ccccc3)c2C1 (centres undefined) | – | – | ? | – | ? | –
Cc1ccc(CNC(=O)c2ccc(-c3nc(CS(=O)(=O)c4ccc(C)cc4)c(C)o3)cc2)cc1 | · | · | – | – | – | –
N#C/C(=N/Nc1ccc([N+](=O)[O-])cc1)C(=N)N1CCCCC1 | – | – | ? | – | 10µM | –
O=C(Nc1cccc(S(=O)(=O)N2CCCCC2)c1)C1CC1 | · | · | –[2.33 µM] | · | · | ·
COCC(=O)Nc1cc(Cl)ccc1C | – | – | – | – | – | –
O=S1(=O)CCN(Cc2ccc(Cl)c(Cl)c2)CC1 | – | – | –[12.7 µM] | – | – | –

Source: PubChem BioAssay
